This is an account of results in PubChem BioAssay.

Test [1] can be described thus: anti-His antibody binders, primary screen, artefact control for SMM control protein annotation, biochemical, small-molecule microarray, 635 nm fluorescence (AID 1128).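 Further: score merges feature fluorescence with signal-to-noise for each printed compound spot.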 To be noted: anti-His Alexa647 antibody binding, higher = more signal.
The test system of test [2] is Human papillomavirus type 1a E7 protein (residues 1-88). The test can be described thus: HPV1a E7 small-molecule binders, primary screen, biochemical, small-molecule microarray, residues 1-88, 635 nm (AID 1129). To be noted: small-molecule microarray binding, fluorescence 635 nm; higher = more signal.
For test [3], the target named is Focal adhesion kinase 1 (Homo sapiens) (UniProt Q05397). Kind of test: small-molecule microarray binders of FAK, primary screen, biochemical, 635/667 nm fluorescence, BSA, DTT (AID 1130).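 Further: composite of spot emission at 667 nm and signal to noise over triplicate slides.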 The settings on record: PTK2 binding, 635 nm fluorescence, higher = more signal.
Sequence of Focal adhesion kinase 1 (Homo sapiens) (Q05397 whole entry, looked up): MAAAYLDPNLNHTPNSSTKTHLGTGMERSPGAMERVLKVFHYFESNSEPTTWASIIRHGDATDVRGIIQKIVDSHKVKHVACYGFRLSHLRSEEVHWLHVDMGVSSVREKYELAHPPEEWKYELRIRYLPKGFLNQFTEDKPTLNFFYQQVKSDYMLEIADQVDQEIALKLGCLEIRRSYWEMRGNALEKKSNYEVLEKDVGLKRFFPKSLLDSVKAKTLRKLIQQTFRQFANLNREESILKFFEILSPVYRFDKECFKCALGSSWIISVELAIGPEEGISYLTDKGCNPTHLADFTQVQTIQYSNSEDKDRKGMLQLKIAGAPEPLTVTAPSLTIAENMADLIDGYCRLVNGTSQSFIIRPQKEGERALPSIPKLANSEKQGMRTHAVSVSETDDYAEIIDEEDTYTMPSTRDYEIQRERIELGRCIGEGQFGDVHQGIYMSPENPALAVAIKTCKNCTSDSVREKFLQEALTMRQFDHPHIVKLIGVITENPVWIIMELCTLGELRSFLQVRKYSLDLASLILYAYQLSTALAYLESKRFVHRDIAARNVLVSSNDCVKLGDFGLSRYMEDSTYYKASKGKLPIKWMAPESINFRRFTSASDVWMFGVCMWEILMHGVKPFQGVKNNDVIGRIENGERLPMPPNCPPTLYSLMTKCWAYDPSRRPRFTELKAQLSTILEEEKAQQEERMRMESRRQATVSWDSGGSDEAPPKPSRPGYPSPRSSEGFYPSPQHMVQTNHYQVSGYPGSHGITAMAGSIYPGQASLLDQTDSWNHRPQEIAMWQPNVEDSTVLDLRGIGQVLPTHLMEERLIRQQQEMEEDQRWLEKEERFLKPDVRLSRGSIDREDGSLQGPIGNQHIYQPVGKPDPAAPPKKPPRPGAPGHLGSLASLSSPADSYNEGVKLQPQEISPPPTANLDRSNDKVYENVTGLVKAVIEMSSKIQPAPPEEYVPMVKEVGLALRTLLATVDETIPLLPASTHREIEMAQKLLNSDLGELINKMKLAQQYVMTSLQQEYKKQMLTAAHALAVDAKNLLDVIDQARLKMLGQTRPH
Test [4] deals with Fibrinogen (Alexa647-labelled). Kind of test: fibrinogen binders on compound microarrays, profiling panel, artefact control for SMM control-protein annotation, biochemical, small-molecule microarray, 635/667 nm fluorescence (AID 1131).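 Further: z-score merges 667 nm fluorescence with per-spot signal-to-noise over triplicate slides.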 The settings on record: fibrinogen-A647 binding fluorescence, higher = more signal.
Test [5] addresses Follistatin (Homo sapiens) (UniProt P19883). The test can be described thus: follistatin binders on small-molecule microarrays, primary screen, biochemical, small-molecule microarray, 635/667 nm fluorescence (AID 1132). To be noted: FST binding, 635 nm fluorescence, higher = more signal.
For test [6], the target named is Fibroblast growth factor 2 (Homo sapiens) (UniProt P09038). Kind of test: FGF2 binders on small-molecule microarrays, primary screen, biochemical, small-molecule microarray, 635/667 nm fluorescence (AID 1133). To be noted: small-molecule microarray binding, FGF2, fluorescence 635/667; higher = more signal.
Sequence of Fibroblast growth factor 2 (Homo sapiens) (P09038 whole entry, looked up): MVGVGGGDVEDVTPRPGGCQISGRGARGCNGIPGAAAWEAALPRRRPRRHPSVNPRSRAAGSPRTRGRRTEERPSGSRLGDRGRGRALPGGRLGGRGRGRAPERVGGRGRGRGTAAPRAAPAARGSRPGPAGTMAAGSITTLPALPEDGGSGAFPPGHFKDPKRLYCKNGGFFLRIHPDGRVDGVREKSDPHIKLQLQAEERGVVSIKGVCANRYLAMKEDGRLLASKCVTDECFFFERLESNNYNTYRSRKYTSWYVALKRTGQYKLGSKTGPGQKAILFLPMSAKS
A short description of test [7]: mitochondrial membrane potential change in A549 cells, profiling panel, cell-based, JC-1 fluorescence, basal, 24 h, 100 nL (AID 1138).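 Further: A549 lung adenocarcinoma cells under basal conditions with no added stimulus; test concentration not given here.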 To be noted: higher = more signal.
For a further test, the system named is Lefty1. Kind of test: Lefty1 binders on small-molecule microarrays, primary screen, biochemical, small-molecule microarray, 635/667 nm fluorescence (AID 1139). The settings on record: small-molecule microarray binding, fluorescence 635/667; higher = more signal.
The subject of test [8] is wheat germ agglutinin (Triticum aestivum), Alexa647-labelled. The test can be described thus: wheat germ agglutinin binders on compound microarrays, profiling panel, artefact control for SMM control-protein annotation, biochemical, small-molecule microarray, 635/667 nm fluorescence (AID 1140).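 Further: score merges 667 nm feature emission with signal to noise over triplicate slides.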 To be noted: WGA-A647 binding, 635 nm fluorescence, higher = more signal.
Test [9] has as its target Luciferin 4-monooxygenase (Photinus pyralis) (UniProt P08659). Kind of test: firefly luciferase enzyme inhibitors, primary screen, biochemical, luminescence, purified enzyme, 2006 set (AID 1141).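 Further: cell-free assay with purified firefly luciferase at 100 ng per well in PBS; test concentration not given here.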 The settings on record: SteadyGlo luminescence, 30 min, higher = more signal, called active from +8 up or from −8 down.

The structures appear in SMILES notation. The source made the active and inactive calls.

Sequence of Follistatin (Homo sapiens) (P19883 whole entry, looked up): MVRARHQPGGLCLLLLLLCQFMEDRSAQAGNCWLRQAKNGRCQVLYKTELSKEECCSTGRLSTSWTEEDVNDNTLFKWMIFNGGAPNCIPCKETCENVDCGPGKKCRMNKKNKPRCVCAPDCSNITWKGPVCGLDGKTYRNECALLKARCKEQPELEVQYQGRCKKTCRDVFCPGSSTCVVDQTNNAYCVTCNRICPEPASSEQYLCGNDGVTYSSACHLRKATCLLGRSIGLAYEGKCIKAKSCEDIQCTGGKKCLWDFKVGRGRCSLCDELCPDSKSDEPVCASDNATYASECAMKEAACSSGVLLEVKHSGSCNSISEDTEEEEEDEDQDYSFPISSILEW
Sequence of Luciferin 4-monooxygenase (Photinus pyralis) (P08659 whole entry, looked up): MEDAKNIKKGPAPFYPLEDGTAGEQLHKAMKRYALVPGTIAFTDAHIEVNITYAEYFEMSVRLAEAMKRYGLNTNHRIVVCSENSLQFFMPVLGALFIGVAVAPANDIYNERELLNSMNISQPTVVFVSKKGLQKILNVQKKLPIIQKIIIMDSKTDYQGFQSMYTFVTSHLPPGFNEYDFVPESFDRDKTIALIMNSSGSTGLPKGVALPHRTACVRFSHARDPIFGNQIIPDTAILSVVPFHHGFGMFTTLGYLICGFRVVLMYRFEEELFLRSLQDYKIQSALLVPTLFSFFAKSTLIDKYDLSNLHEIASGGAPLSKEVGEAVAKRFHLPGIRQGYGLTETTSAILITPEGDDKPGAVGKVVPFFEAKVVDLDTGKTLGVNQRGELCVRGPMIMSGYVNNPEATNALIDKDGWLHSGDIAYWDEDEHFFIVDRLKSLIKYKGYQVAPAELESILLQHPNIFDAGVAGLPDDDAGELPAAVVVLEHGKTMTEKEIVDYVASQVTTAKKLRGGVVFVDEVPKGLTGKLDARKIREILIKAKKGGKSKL

For the molecule `Cc1ccc(S[C@]2(C(=O)NCC(F)(F)F)CC(=O)N(Cc3ccccc3C(F)(F)F)[C@@H]2c2ccc(CO)cc2)cc1`, the composite z-score in test [1] is -0.344; in test [2], -0.481; in test [3] it was -1.09; in test [4], -0.563; in [5] it was -1.11; in test [6], -0.826. For the same molecule, the composite z-score is -1.44 with Lefty1 and -0.564 in [8]. Besides, the z-score was -0.144 in test [7] and 0.714 (inactive) in [9].
Regarding `C=CCC(OC(C)=O)[C@@H]1[C@@H](N(Cc2cccc3ccccc23)C(=O)Cc2ccc(OC)cc2)c2cc(OCCCO)ccc2N1C(=O)Cc1ccc2ccccc2c1` (stereo not given in full), the composite z-score in test [1] was -0.538; in test [2], -0.609; in test [3] it was -0.495; in [4] it was -0.331; in test [5] it was 0.688; in test [6], 0.182. The values for the composite z-score (in the test on Lefty1; in test [8]) were 0.353 and 0.507, respectively. Moreover, the z-score in test [7] is 0.309; in test [9] it was 0.969 (inactive).
As for `COc1ccc(C(O)C2C=CC3C(=O)N(c4ccccc4)C(=O)C3N2Nc2ccc([N+](=O)[O-])cc2)c2ccccc12` (stereo not given), the composite z-score came out at 0.57 in test [1]; 1.25 in test [2]; 0.846 in test [3]; 1 in test [4]; 0.91 in [5]; 0.54 in test [6]. In addition, the composite z-score in the test on Lefty1 was 0.0679; in test [8] it was 1.21. Besides, the z-score was -1.56 in test [7] and 1.19 (inactive) in test [9].
`C[C@@H]1ON(c2ccc(I)cc2)[C@H](c2cccc(NC(=O)OCC3c4ccccc4-c4ccccc43)c2)[C@H]1C(=O)N1C(=O)OC[C@H]1Cc1ccccc1`: the composite z-score in [1] is 0.296; in test [2], 0.506; in test [3], -0.0828; in [4], 0.544; in test [5], 0.566; in [6], 0.249. In addition, the composite z-score in the test with Lefty1 was found to be 0.593; in [8], 0.334. Moreover, the z-score is 1.37 in [7] and -1.24 (inactive) in [9].
Consider `CC(C)C[C@H]1NC(=O)C([C@@H](C)OCc2ccccc2)NC(=O)[C@@]23C(=O)N[C@@H](Cc4ccccc4)C2[C@H](C)[C@@]2(C)O[C@H]2C3/C=C/C/C=C\CNC1=O` (stereo not given in full), for which the composite z-score in [1] is 1.42; in test [2], 1; in [3], 0.231; in [4], 0.504; in test [5], 1.24; in [6], 0.434. Also, the composite z-score in the test with Lefty1 amounted to 1.01; in [8], 0.999. Also, the z-score in test [7] is 0.487; in test [9], -0.53 (inactive).
As for `COc1ccc(C(=O)Nc2ccc3c(c2)[C@@]2(O[C@H](CCO)[C@@H]([Si](C)(C)c4ccc(OC)cc4)[C@@H]2C)C(=O)N3Cc2ccccc2)cc1`, the composite z-score is 0.829 in test [1]; 0.989 in test [2]; 0.397 in test [3]; 0.592 in [4]; 1.25 in test [5]; 1.45 in [6]. Further, the composite z-score with Lefty1 amounted to 0.792; in test [8], 0.413. Also, the z-score was -1.3 in test [7] and -0.585 (inactive) in test [9].
Take `O=C1O[C@@H](c2ccccc2)[C@@H](c2ccccc2)N2[C@@H](c3ccccc3OCCO)[C@]3(C(=O)Nc4ccc(C#CCCO)cc43)[C@@H](C(=O)NC[C@H](O)c3ccccc3)[C@H]12`: the composite z-score worked out at 1.32 in test [1]; 1.25 in test [2]; 1.06 in [3]; 0.847 in test [4]; 1.27 in test [5]; 0.835 in test [6]. Further, the composite z-score in the test on Lefty1 was found to be 0.831; in [8], 0.891. Besides, the figures for the z-score in [7] and in test [9] were -0.928 and 0.808 (inactive), respectively.
On to `C=C(C)[C@@H]1CC=C(C(O)C2C=CC3C(=O)N(C)C(=O)C3N2Nc2ccc([N+](=O)[O-])cc2[N+](=O)[O-])CC1` (stereo not given in full), for which the composite z-score is 0.607 in test [1]; 1.27 in test [2]; 0.512 in test [3]; 1 in test [4]; 1.24 in test [5]; -0.0675 in [6]. Besides, the figures for the composite z-score (in the test on Lefty1; in test [8]) were 0.424 and 0.799, respectively. For the same molecule, the z-score in test [7] is 1.88; in test [9] it was 0.511 (inactive).
On to `CN(C)c1ccc(C(O)C2C=CC3C(=O)N(Cc4ccccc4)C(=O)C3N2n2cnnc2)cc1` (stereo not given), for which the composite z-score is 0.108 in test [1]; 0.115 in [2]; -0.535 in test [3]; 0.32 in [4]; 0.225 in test [5]; 0.239 in test [6]. The figures for the composite z-score (in the test with Lefty1; in test [8]) were -0.231 and 0.0743, respectively. In addition, the z-score was -0.269 in test [7] and -1.66 (inactive) in test [9].
Take `O=C1NC(=O)C2C1C=CC(C(O)c1ccc([N+](=O)[O-])cc1)N2Nc1ccccn1` (stereo not given): the composite z-score in test [1] is 0.753; in [2], 0.175; in [3] it was -0.329; in test [4], 0.0114; in test [5], -0.12; in test [6], -0.163. Moreover, the composite z-score in the test on Lefty1 was -0.262; in test [8], -0.0047. Moreover, the z-score in [7] was -0.0893; in [9], -1.48 (inactive).
`C=CC[C@@]12N=C(c3ccc(OCCCO)cc3)O[C@@H]1c1ccccc1N(CCC)C2=O`: the composite z-score worked out at 2.58 in [1]; 1.22 in [2]; 0.359 in test [3]; 0.512 in test [4]; 1.52 in test [5]; 1.72 in test [6]. The composite z-score worked out at 1.31 in the test on Lefty1 and 0.777 in test [8]. Further, the z-score is 2.58 in test [7] and -2.23 (inactive) in [9].
